NALP1 yeast inh = NALP1 inhibition. S. cerevisiae NALP1/ASC/caspase-1 growth, X-gal OD620, 72 h. inhibition, % at 10 µM. 280,000 compounds, 0.61% hits; in the data active means inhibition mostly above about 24%, no sharp cut-off; inactive means mostly below about 32%
TIM10 inh = inhibits growth of TIM10 yeast strain | 330,000 compounds, 1.4% hits | inhibition, % at 10 µM | S. cerevisiae TIM10 strain growth, BacTiter-Glo luminescence, 24 h;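 active means inhibition of 40% or more at the single tested concentration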;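 further: wild-type TIM10 isogenic control strain grown at permissive 25 °C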
PfHsp90 set2 = growth inhibition of yeast expressing Plasmodium Hsp90; S. cerevisiae expressing PfHsp90, BacTiter-Glo ATP, 48 h; yeast lacking PDR1 and PDR3 efflux regulators; inhibition, % at 9.4 µM; 310,000 compounds, 0.32% hits;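 active means every replicate shows inhibition above about 80%, whatever the replicate mean, limit read from the data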;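 further: 0% = DMSO neutral controls and 100% = 20 µM radicicol positive controls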
tim10-1 inh = inhibits growth of tim10-1 mutant yeast; S. cerevisiae tim10-1 ts strain growth, BacTiter-Glo, 24 h; inhibition, % at 20 µM; 330,000 compounds, 2.2% hits; AID 463190;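 active means inhibition of at least 40%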;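 further: mutant grown at 25 °C; 0% = DMSO wells with yeast and 100% = wells holding no yeast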
SKKanGAS inh = blocks kanamycin growth of S. pyogenes SKKanGAS strain; BacTiter-Glo, 6 h; inhibition, % at 7.5 µM; 300,000 compounds, 1.3% hits; AID 1662;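 active means mean replicate score, as percent of positive control median, at least 50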;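 further: strain carries kanamycin resistance gene driven by streptokinase promoter and grows in 40 µg/ml kanamycin; loss of luminescence reflects streptokinase promoter inhibition or plain growth inhibition; 0% = median of DMSO wells and 100% = positive control at its reference dose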
tim23-1 inh = inhibits growth of tim23-1 mutant yeast; S. cerevisiae tim23-1 growth, BacTiter-Glo luminescence, 24 h; AID 463212; 330,000 compounds, 1.3% hits; inhibition, % at 20 µM;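 active means growth inhibition of the mutant yeast at or above 50%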;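 further: temperature-sensitive mutant grown at 25 °C; plate controls were DMSO-treated mutant yeast for no effect and medium wells lacking yeast for full effect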
tim23-1 confirm = confirmation of tim23-1 mutant yeast growth inhibitors; shares compounds with tim23-1 inh; S. cerevisiae tim23-1 growth, BacTiter-Glo luminescence, 24 h; inhibition, % at 20 µM; 4,400 compounds, 83% hits; AID 463218;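 active means inhibition above about 39% in either of two replicate wells at 20 µM, limit read from the data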;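 further: temperature-sensitive tim23-1 mutant grown at 25 °C; 0% = DMSO wells with yeast and 100% = medium wells without yeast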
Active calls of the source: *; x = not tested or not shown. Rows were chosen to be rich in hits. Some 4.8% of all compounds tested hit in one or more screens of this group.

SMILES	NALP1 yeast inh	TIM10 inh	PfHsp90 set2	tim10-1 inh	SKKanGAS inh	tim23-1 inh	tim23-1 confirm
Cc1nc(NS(=O)(=O)c2ccccc2C)c2c3c(sc2n1)CCC3	27.1	19.8	x	31.7	20.9	52.7*	51.0*
O=C(Cn1ncc(Cl)c(Cl)c1=O)c1ccc2c(c1)OCCO2	x	-27.3	-3.2	-34.1	x	58.4*	30.9
CCc1nnc(NC(=O)CSc2nccn2-c2cc(C)cc(C)c2)s1	20.0	4.9	6.6	19.2	1.2	24.4	x
COc1ccc(NC(=O)Nc2nc3c(s2)CCCC3)cc1	27.0	24.4	23.3	20.1	-3.7	62.6*	50.0*
Cn1c(=NC(=O)CCl)sc2ccccc21	0.4	13.5	-60.0	34.2	-3.3	56.9*	35.5
O=C(Nc1ccc(Cl)cc1)Nc1ccccc1Sc1ncc([N+](=O)[O-])s1	x	4.9	-17.6	-12.6	31.1	53.6*	71.7*
CC1=NN(c2ccc(C)cc2)C(=O)/C1=C/c1ccc(-c2cc([N+](=O)[O-])ccc2O)o1	15.7	15.2	3.5	32.9	33.9	36.6	x
N#Cc1nc(-c2cccs2)oc1NCCN1CCOCC1	1.0	-3.2	x	9.6	1.1	-2.2	x
COc1ccccc1N=c1scc(-c2ccc3c(c2)NC(=O)CO3)n1CC1CCCO1 (stereo unspecified)	17.8	14.3	-24.1	13.9	-9.7	5.7	x
CCS(=O)(=O)N1CCCC(C(=O)NCc2cccnc2)C1 (stereo unspecified)	-11.8	-12.8	14.5	9.5	-3.5	13.9	x
CC(=O)NC(c1ccc2ccccc2c1)c1ccc2cccnc2c1O (stereo unspecified)	-5.0	-28.1	108.2*	17.7	89.2*	55.3*	70.8*
CC(Oc1cccc(Cl)c1)C(=O)Nc1nc(-c2ccccn2)cs1 (stereo unspecified)	x	29.2	-15.3	31.2	-3.6	66.9*	55.0*
CCOc1ccc(OCC(=O)Nc2cc3c(cc2C(=O)O)OCCCO3)cc1	7.2	5.2	-12.9	4.7	1.5	12.9	x
C=CCC1Cc2c(Br)cccc2C(CC=C)N1 (stereo unspecified)	-11.4	19.9	10.1	33.2	8.8	52.9*	45.6*
Fc1cccc(NC(=S)NCc2ccc(Cl)cc2)c1	24.5	28.5	-2.8	37.5	5.7	45.7	x
COC(=O)c1ccccc1NC(=O)c1cc2sccc2n1C	17.0	14.2	-15.9	27.7	-5.5	34.3	x
C[C@H](NC(=O)c1nc[nH]c1C(=O)NCc1ccc(CNC(=O)OC(C)(C)C)cc1)C(=O)OCc1ccccc1	x	3.8	-8.8	10.7	x	8.9	x
CC(C)=CCc1cc(-c2oc3cc(O)cc(O)c3c(=O)c2O)ccc1O	x	-34.0	x	8.2	30.8	51.3*	51.3*
COC(=O)COc1cccc2c(=O)n(CC(=O)NCc3ccc(F)cc3)ccc12	5.8	-5.1	14.9	6.4	0.5	2.5	x
Cc1c(Cc2ccccc2)c(=O)oc2c(C)c(OCc3nn[nH]n3)ccc12	12.2	6.0	-6.0	4.0	x	17.4	x
Cc1c(CC(=O)NCCC(C)C)c(=O)oc2cc3c(cc12)CCC(C)(C)O3	20.6	-9.9	12.0	25.6	0.5	15.6	x
Cc1ccc(NC(=O)CN(C)CC(=O)NC2CCCc3ccccc32)cc1 (stereo unspecified)	x	-9.0	-0.6	9.8	0.4	8.9	x
O=C(N/N=C/c1ccc([N+](=O)[O-])s1)c1ccccc1Br	1.8	18.2	4.9	-4.6	9.1	76.7*	64.3*
Cc1cc(C)cc(NC(=O)Cn2nnc(C(=O)NCc3ccc4c(c3)OCO4)c2N)c1	14.8	-15.5	-21.6	-20.9	2.6	-11.9	x
COCc1cc(C)[nH]c(=O)c1C#N	-8.7	-21.3	24.2	-8.7	0.8	-6.3	x
SMILES	NALP1 yeast inh	TIM10 inh	PfHsp90 set2	tim10-1 inh	SKKanGAS inh	tim23-1 inh	tim23-1 confirm
CC(=O)CSc1nc(-c2ccccc2)c(-c2ccccc2)o1	-2.4	12.6	-18.6	22.3	1.6	31.7	x
O=C(CN(CC1CCCO1)C(=O)CNS(=O)(=O)c1ccc(F)cc1)NCCc1ccccc1 (stereo unspecified)	-6.3	-3.5	20.8	1.8	23.2	14.0	x
COC(=O)c1c(N)sc(Cc2ccccc2)c1C	5.8	4.7	-25.8	18.6	11.9	26.0	x
Cc1cc(C(=O)N/N=C/c2ccc([N+](=O)[O-])s2)c2ccccc2n1	-5.1	27.4	-1.6	31.6	13.4	64.7*	59.4*
Cc1ccc(Cl)cc1NC(=S)Nn1cnnc1	-1.6	7.5	11.5	-12.5	6.4	-10.0	x
CCCCCCCCCCCC(=O)N/N=C/c1ccco1	-8.2	-25.5	-57.0	7.5	5.4	-7.8	x
COc1ccc(-c2coc3cc(OC(C)=O)c(OC)cc3c2=O)cc1	x	19.5	-11.1	4.5	x	53.2*	28.4
Cc1nc(NCCc2ccccc2)c2oc3ccccc3c2n1	19.5	23.9	48.9	29.9	2.9	60.7*	41.1*
FC(F)(F)c1ccccc1/C=N/n1c(COc2ccccc2)n[nH]c1=S	-9.4	23.6	19.6	25.8	7.9	50.1*	37.2
COC(=O)[C@@]1(C)[C@H]2C(=O)N(Cc3ccccc3)C(=O)[C@H]2[C@H]2CN=C(SCc3ccc(Cl)cc3)N21	x	18.2	6.0	23.6	x	50.8*	29.9
C#CCOCCOCCOCCNc1nc(N2CCN(C(=O)CCCCCCCCCCNC(=O)Cn3cc(CCCCCN)nn3)CC2)nc(N2CCN(C(=O)CCCCCCCCCCNC(=O)[C@H](CO)n3cc(CCCCCN)nn3)CC2)n1	x	10.6	11.3	34.2	x	52.8*	45.5*
CC(=O)Nc1ccc2c(c1)Cc1ccc(Cl)cc1-2	x	x	-8.5	x	x	x	x
CC(=O)c1ccccc1OC(=O)CCN1C(=O)C2C3C=CC(C4CC34)C2C1=O (stereo unspecified)	19.5	3.6	-2.3	39.4	0.2	25.1	x
Cc1cccc(Oc2ccccc2NS(=O)(=O)c2ccc(CCC(=O)O)cc2)c1	x	22.9	3.5	1.2	x	18.1	x
Cc1ccc(N2C(=O)c3ccccc3C2=O)cc1	x	-6.9	0.4	0.0	4.7	1.8	x
CN(Cc1ccccc1)C(=O)CN1CCN(S(=O)(=O)c2ccc(Cl)c(Cl)c2)CC1	x	15.9	20.5	18.9	x	51.5*	33.2
COC(=O)c1cc2sc(Cl)cc2n1CC(=O)NCC1CCCO1 (stereo unspecified)	17.2	-6.9	4.5	6.5	9.5	13.4	x
Cc1cccc2c1N(CCCOc1ccccc1)C(=O)C2=O	1.1	26.3	-0.7	22.6	-5.1	58.5*	55.8*
CC(Oc1ccccc1)C(=O)Nc1nc(-c2ccccn2)cs1 (stereo unspecified)	x	17.5	x	22.5	x	35.3	x
Cc1ccccc1CNS(=O)(=O)c1c(C(=O)N2CCCCC2)c(C)n(C)c1C	12.1	0.8	8.2	25.0	-3.1	9.3	x
CCOc1ccc(N=C(C)C2=C(O)c3ccccc3C2=O)cc1	x	16.8	16.8	7.5	20.2	60.4*	57.7*
Cc1cccc(CNC(=O)c2ccccc2NC(=O)C2=CSCCO2)c1	14.8	0.1	-25.2	20.7	-10.4	14.6	x
O=C(Nc1ccc2nn(-c3ccccc3)nc2c1)c1cccnc1	19.5	7.7	16.7	-12.8	x	52.1*	37.2

Assay outcomes deposited in PubChem by several laboratories.
